Compounds with a hit are over-represented: about 3.8% of the library has one in this group of screens.
tim23-1 inh – inhibits growth of tim23-1 mutant yeast; S. cerevisiae tim23-1 growth, BacTiter-Glo luminescence, 24 h; inhibition, % at 20 µM; 330,000 tested, 1.3% active; AID 463212;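 active means growth inhibition of the mutant yeast at or above 50%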;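 further: temperature-sensitive mutant grown at 25 °C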
B2AR ag – activates human beta-2 adrenergic receptor causing internalization. P07550. Am2.2-beta2AR cells, FAP receptor internalization, flow cytometry. response, % (test concentration not listed). 340,000 tested, 0.43% active;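 active means response above a set limit, near 3 SD of response in nonfluorescent compounds, cut at about 42% in these data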
Target sequence (P07550 whole entry, looked up): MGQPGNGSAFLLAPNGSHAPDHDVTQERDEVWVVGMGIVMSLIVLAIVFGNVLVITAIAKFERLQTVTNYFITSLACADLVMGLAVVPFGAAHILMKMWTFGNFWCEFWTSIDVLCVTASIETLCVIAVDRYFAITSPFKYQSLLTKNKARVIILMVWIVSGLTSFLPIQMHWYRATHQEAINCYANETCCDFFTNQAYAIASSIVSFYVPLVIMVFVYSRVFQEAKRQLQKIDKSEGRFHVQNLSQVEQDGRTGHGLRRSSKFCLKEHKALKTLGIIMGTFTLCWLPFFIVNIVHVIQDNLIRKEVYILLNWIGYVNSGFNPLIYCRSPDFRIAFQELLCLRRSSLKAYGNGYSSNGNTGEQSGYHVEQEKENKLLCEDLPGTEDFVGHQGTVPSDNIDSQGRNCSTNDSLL
tim10-1 inh – inhibits growth of tim10-1 mutant yeast | inhibition, % at 20 µM | 330,000 tested, 2.2% active | S. cerevisiae tim10-1 ts strain growth, BacTiter-Glo, 24 h;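 active means inhibition of at least 40%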;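 further: mutant grown at 25 °C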
PfHsp90 yeast 2 – reduces growth (ATP signal) of yeast expressing P. falciparum Hsp90; S. cerevisiae expressing PfHsp90, BacTiter-Glo ATP, 48 h; yeast lacking PDR1 and PDR3 efflux regulators; inhibition, % at 9.4 µM; 310,000 tested, 0.32% active;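 active means every replicate shows inhibition above about 80%, whatever the replicate mean, limit read from the data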
TIM10 inh – growth inhibitors of TIM10 yeast strain | AID 463195 | inhibition, % at 10 µM | 330,000 tested, 1.4% active | S. cerevisiae TIM10 strain growth, BacTiter-Glo luminescence, 24 h;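 active means inhibition of 40% or more at the single tested concentration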;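 further: wild-type TIM10 isogenic control strain grown at permissive 25 °C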
tim10-1 conf – confirmation of tim10-1 mutant yeast growth inhibitors; S. cerevisiae tim10-1 ts strain growth, BacTiter-Glo, 24 h; inhibition, % at 20 µM; shares compounds with tim10-1 inh; 7,400 tested, 56% active;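 active means inhibition of yeast growth at or above a set limit in either of two repeat tests at 20 µM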;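 further: tim10-1 mutant grown at permissive 25 °C to find synthetic lethal compounds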
TIM10 conf – confirmation of TIM10 yeast growth inhibitors. shares compounds with TIM10 inh. S. cerevisiae tim10 strain growth, BacTiter-Glo luminescence, 24 h. inhibition, % at 10 µM. 4,600 tested, 63% active. AID 463215;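 active means inhibition of yeast growth at or above a set limit in either of two replicates at 10 µM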; further: this counterscreen used the strain with wild-type TIM10
Hits are given with their value; - = inactive; ? = inconclusive; . = no result shown.

SMILES	tim23-1 inh	B2AR ag	tim10-1 inh	PfHsp90 yeast 2	TIM10 inh	tim10-1 conf	TIM10 conf
O=C(NC1CCCC1)c1cccc(Oc2ccccc2)c1	-	-	46	-	42	-	32
Cc1noc(/C=C/c2cccnc2)c1[N+](=O)[O-]	-	-	54.7	-	56.5	57.2	74.9
CCOC(=O)c1cc2c(OC)ccc(OC)c2n1CC(=O)c1ccccc1	-	-	-	-	-	.	.
COc1ccccc1N=c1oc2cc(O)ccc2cc1C(N)=O	-	-	47.4	97.4	40.4	47.5	33.5
CCOc1ccc(-c2nnc(N(CC)C(=O)C3CCC3)s2)cc1	-	-	42.8	-	43.3	31.0	35.1
CC[C@@]1(C(=O)OC)N[C@H](CN(C)S(=O)(=O)c2ccc(C(F)(F)F)cc2)[C@@H]2C(=O)N(C)C(=O)[C@@H]21	-	-	-	-	-	.	.
C[C@H]1CC[C@H]2C(=O)N3[C@H](c4ccccc4Br)[C@@H](C)CC[C@H]3C(=O)N2[C@@H]1c1ccccc1Br	-	.	41	.	44	33	41
Cc1nn(C)c(C(=O)Nc2ccc(S(=O)(=O)NC34CC5CC(CC(C5)C3)C4)cc2)c1Br	-	-	54	?	58	45	-
Cc1sc2nc(CSCC(=O)NC3(C#N)CCCCC3)[nH]c(=O)c2c1C	-	-	-	-	-	.	.
C=C1/C=C(\C)[C@](C)(O)C[C@H](O)CC(=O)[C@H](O)[C@@H](O)[C@H](C)C[C@H](C)OC(=O)/C(C)=C/CC/C=C/[C@@H]2O[C@H]2C[C@H](C)C1	-	.	-	.	-	.	.
COc1ccc2c(c1)[nH]c1c(N3CCN(Cc4ccc5c(c4)OCO5)CC3)ncnc12	-	-	47.2	-	46.8	41.6	-
CC1CCN(c2ccccc2NC(=S)NC(=O)c2cccs2)CC1	-	-	49	-	48	34	38
CCN(C(=O)COC(=O)c1cccc(S(=O)(=O)NCc2ccccc2)c1)c1ccccc1	-	-	-	-	-	.	.
O=c1[nH]c2nc(Br)[nH]c(=O)c2[nH]1	.	-	.	.	.	.	.
CCC(=O)OCCNc1cc(Sc2nc3ccccc3s2)c2nonc2c1[N+](=O)[O-]	-	-	93	-	77	91	94
CCOC(=O)N/N=C\c1ccc(-c2cc(Cl)ccc2Cl)o1	-	-	44.1	-	41.2	34.1	34.6
COc1ccc(CCNC(=S)NC(=O)c2cccc(Cl)c2)cc1OC	-	-	48.1	.	40.1	29.5	41.1
N#C/C(=C\C=C\c1ccccc1[N+](=O)[O-])C(=O)NC1CCCCC1	-	-	55.2	.	43.0	47.2	53.0
CCN(CC(=O)Nc1ccccc1OC)C(=O)CSCC(=O)Nc1cccc(C)c1	.	-	.	-	.	.	.
c1coc(C2=Nc3cccc4cccc(c34)N2)c1	-	-	47.4	-	48.7	-	-
O=C(Nc1nnc(C2=COCCO2)o1)c1ccc(Cc2ccccc2)cc1	-	-	-	.	-	.	.
Cc1cc(C)c2c(=O)n(CC(=O)Nc3ccc(Br)c(C)c3)sc2n1	-	-	72	-	67	93	94
CSc1ccc(S(=O)(=O)NCc2ccc(Cl)cc2Cl)cc1	-	-	47	-	46	39	39
Cc1cc(C)n(S(=O)(=O)c2ccc(Cl)cc2)n1	-	-	-	-	-	.	.
Fc1ccccc1CNC(=S)Nc1cccc(C(F)(F)F)c1	-	-	47	-	43	46	-
SMILES	tim23-1 inh	B2AR ag	tim10-1 inh	PfHsp90 yeast 2	TIM10 inh	tim10-1 conf	TIM10 conf
CCCC(=O)Nc1cc(-c2nn(C)c(=O)c3ccccc23)ccc1N1CCCCC1	-	-	-	-	-	.	.
O=C(Nc1ccc(Cl)c(C(F)(F)F)c1)c1ccco1	-	-	46.0	-	51.2	56.0	-
Cn1nc(C(F)(F)F)c2cc(NC(=O)OCc3ccc(F)cc3)sc21	-	-	58	-	56	49	54
COc1ccc(C(=O)N[C@H](C(=O)OCCCOC(=O)[C@@H](NC(=O)c2ccc(OC)cc2)C(C)C)C(C)C)cc1	.	-	.	-	.	.	.
O=C1c2c(O)ccc(O)c2C(=O)c2c(NCCNCCO)ccc(NCCNCCO)c21	-	-	-	-	-	.	.
Cc1[nH]c(=O)c(C(=O)/C=C/c2ccccc2F)c2c1CCCC2	-	-	47.0	-	44.0	52.5	38.5
Oc1ccc(/C=N/Nc2nccnc2Cl)c(O)c1	-	-	61	-	70	28	54
CCC(C)C(=O)Nc1nc(C)c(-c2csc(Nc3ccc(Cl)cc3)n2)s1 (stereo unspecified)	-	-	40	-	44	-	-
O=C(Nc1ccccc1N1CCCC1)c1cccc(F)c1	-	-	-	-	-	.	.
COc1cccc(-c2nnc3sc(-c4ccccn4)nn23)c1	-	-	-	-	-	.	.
CCSc1nnc(-c2ccc(S(=O)(=O)NCc3cccs3)cc2)o1	-	-	45.0	.	45.2	50.1	30.2
COc1cc2c(cc1OC)C(COc1ccc(F)cc1)NCC2 (stereo unspecified)	-	-	43.2	-	44.8	36.0	41.7
COc1cc(/C=N/NC(=O)c2cc[n+]([O-])cc2)ccc1O	-	-	-	-	-	.	.
O=C1N=C(c2ccccc2)S/C1=C\c1cccs1	-	-	-	-	-	.	.
CC(C)Nc1nnc(Sc2ccc(Cl)cc2[N+](=O)[O-])s1	-	-	79.4	-	69.1	72.2	-
Cc1ccc(C(=O)Nc2ccc(C(=O)NCC3CCCO3)cc2)cc1 (stereo unspecified)	-	-	-	-	-	.	.
N#C/C(=C\c1ccc([N+](=O)[O-])o1)C(=O)Nc1ccc(F)cc1	-	-	55	106	79	47	96
Cc1cc(C)nc(NC(=O)c2ccc(Cl)cc2[N+](=O)[O-])c1	-	-	-	-	-	.	.
COc1ccccc1N(Cc1ccccc1)S(=O)(=O)c1cccc(C(=O)N2CCCCC2)c1	-	-	-	-	-	.	.
COc1ccc(C(=O)CC2(C(=O)O)CCCCC2)cc1	-	-	-	-	-	.	.
COc1ccc(OC)c(CNn2c(-c3ccccc3F)nc3ccccc3c2=O)c1	-	-	-	-	-	.	.
Cc1ccc(C(=O)N2CCCC(Nc3ccc(F)cc3)C2)cc1C (stereo unspecified)	-	-	-	-	-	.	.
CC(C)c1ccc(/C=C/C(=O)n2nnc3ccccc32)cc1	-	-	55	-	50	52	48
COC(=O)C1C2CC(=O)C(C2)C1C(=O)OC (stereo unspecified)	.	-	.	-	.	.	.
CCCOc1ccc(C(=O)C(CN2CCOCC2)c2ccccc2)cc1 (stereo unspecified)	-	-	46	-	50	46	-
O=c1c(O)c(-c2cccs2)oc2ccccc12	-	-	42	-	65	35	71
CN(C)S(=O)(=O)c1ccc(Cl)c(C(=O)NC2=NCCS2)c1	-	-	-	-	-	.	.
O=C(Nc1cc(Br)c(O)c(Br)c1)c1cccc(NC(=O)c2ccco2)c1	-	-	-	-	-	.	.
